In PubChem BioAssay:
Values without a mark were called inactive. Results filed as inconclusive are left out. Active and inactive are the calls of the source.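 The calls were made as follows, unless noted: active = viability increase at or above a cutoff of the median across tested compounds plus 3 SD (cut at about 8.5% in these data, passing the limit was not always enough); inconclusive = some gains above the cutoff, reason not given; inactive = the rest.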

assay: viability gain of MRP-1-high H69AR cells under doxorubicin, pilot screen, MRP-1 activator project, CellTiter-Glo, duplicate (AID 807); settings: H69AR viability with doxorubicin, CellTiter-Glo luminescence; at 10 µM; active compounds read high;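 also: compound pretreatment 18-22 h then 72 h combined with doxorubicin; 0% = doxorubicin alone and 100% = vehicle without doxorubicin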

Row | SMILES | viability increase
1 | CC(CCc1ccccc1)NC(=O)C1CCCN(c2nnc(-n3cccc3)s2)C1 (stereo not drawn) | -1.84%
2 | O=C(c1cc(C2CC2)on1)N1CCN(C(c2ccccc2)c2ccccc2)CC1 | 2.29%
3 | O=C(C1COc2ccccc2O1)N1CCCC1 (stereo not drawn) | -0.88%
4 | CCCCOC(=O)Nc1nc2ccc(OC)cc2s1 | 2.27%
5 | CCn1cc(C(=O)NCC2CCCO2)c(=O)c2cc(S(=O)(=O)N(C)C3CCCCC3)ccc21 (stereo not drawn) | -5.22%
6 | CCCNC(=O)CS(=O)(=O)Cc1nc(-c2cccc(OC)c2)oc1C | -0.31%
7 | CC(=O)C1=C(N2CCCCC2)CCC1=O | -2.01%
8 | CCOC(=O)C1CCN(Cc2ccc(F)c(Br)c2)CC1 | -2.69%
9 | Cc1ccc(N(C(=O)c2ccncc2)C2C=CS(=O)(=O)C2)cc1 (stereo not drawn) | 0.88%
10 | COc1ccc(CCNC(=O)C2(C)CCC(=O)N2Cc2ccc3c(c2)OCO3)cc1OC (stereo not drawn) | 0.26%
11 | COc1ccc(C2c3c(oc4ccccc4c3=O)C(=O)N2c2ccc(C)cn2)cc1OC (stereo not drawn) | -2.66%
12 | CCn1cc(C(=O)NCCCOC)c(=O)c2cc(S(=O)(=O)N(C)C)ccc21 | -2.52%
13 | Cc1cc(C)nc(/N=C2\NC(=O)CC(C(=O)O)N2c2ccc(Cl)cc2)n1 (stereo not drawn) | 1.08%
14 | O=C(O)c1ccccc1S(=O)(=O)NCC(O)COc1ccc(Br)cc1 (stereo not drawn) | 0.84%
15 | COC(=O)Cn1c(=NC(=O)CSCC(=O)Nc2cc(C)on2)sc2ccccc21 | -0.92%
16 | COc1ccc(S(=O)(=O)N(CC(=O)N2CCN(c3ccccc3OC)CC2)c2ccccc2)cc1 | 5.84%
17 | CCOc1ccccc1NC(=O)CC1Nc2cc(C)c(C)cc2NC1=O (stereo not drawn) | -5.9%
18 | COc1ccc(N2Cc3ccccc3C2)cc1Cl | 0.04%
19 | CCOC(=O)C(CC)n1nc(C)n2c(cc3sccc32)c1=O (stereo not drawn) | -2.34%
20 | CCOC(=O)C(CC)(CCC(=O)O)c1csc(N)n1 (stereo not drawn) | -1.31%

Row | SMILES | viability increase
21 | CCOc1ccc(NC(=O)CN2C(=O)C3CCCN3C2=O)cc1 (stereo not drawn) | -0.9%
22 | CCOC(=O)N1CCN(C(=O)COc2ccc(S(=O)(=O)NC(C)C)cc2)CC1 | -0.64%
23 | O=C(NC1CCCc2ccccc21)c1ccc(CNc2c(N3CCOCC3)c(=O)c2=O)cc1 (stereo not drawn) | -3.89%
24 | CNC(=O)c1ccsc1NC(=O)c1ccccc1 | -0.77%
25 | N#Cc1cc2c(nc1SCC(=O)N1CCCCC1)CCCC2 | -1.73%
26 | COc1ccc(N2CCN(c3oc(COc4ccccc4Cl)nc3C#N)CC2)cc1 | 2.27%
27 | COc1ccccc1S(=O)(=O)Cc1ccc(C(=O)N2CCN(c3ccc(C)cc3)C(C)C2)o1 (stereo not drawn) | -6.26%
28 | CCOC(=O)N1CCC(c2cc(=O)n3[nH]c(C)c(-c4ccc(F)cc4)c3n2)CC1 | 0.52%
29 | O=C1CCCC2=C1C(c1cccc(Br)c1)n1nc(-c3ccco3)nc1N2 (stereo not drawn) | -2.06%
30 | CCc1ccccc1NC(=O)c1cnc2n(c1=O)CCS2 | 3.48%
31 | CC(CCc1ccco1)NC(=O)Cn1ncc2c1-c1ccccc1OC2 (stereo not drawn) | -4.45%
32 | COc1cccc(NC(=O)C2CCCN(S(=O)(=O)c3cccc4cccnc34)C2)c1 (stereo not drawn) | -1.5%
33 | COc1ccc(C(=O)Nc2nncs2)c(OC)c1 | -0.64%
34 | CNC(=O)c1ccccc1NC(=O)c1c(O)c2c([nH]c1=O)CCCC2 | -2.56%
35 | Cc1occc1C(=O)N1CCN(Cc2ccccc2)CC1 | -1.95%
36 | CN(C)CCCN1C(=O)CSC1c1ccccc1 (stereo not drawn) | -0.9%
37 | CCc1ccc(N(CC(=O)NC2CCCC2)S(=O)(=O)c2c(C)noc2C)cc1 | -1.49%
38 | CSc1cccc(NC(=O)C2CCN(S(=O)(=O)c3ccc(F)cc3)CC2)c1 | -4.63%
39 | O=C(CSc1nnc(Cn2c(=O)sc3ccccc32)n1-c1ccccc1)Nc1nccs1 | -3.44%

assay: growth suppression of beta-catenin knockout HCT116, pilot screen, human colon tumor cells (AID 823;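 active = cell viability at or below a set limit in both duplicate runs, the limit being the all-compound median minus 4 SD, cut at about 23% in these data, passing the limit was not always enough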;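 also: 0% = wells killed by 20 µM Hyamine and 100% = untreated DMSO cell wells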); settings: CellTiter-Glo, 60 h, at 10 µM, active compounds read low

Row | SMILES | viability
40 | CC(CCc1ccccc1)NC(=O)C1CCCN(c2nnc(-n3cccc3)s2)C1 (stereo not drawn) | 93.5%
41 | O=C(c1cc(C2CC2)on1)N1CCN(C(c2ccccc2)c2ccccc2)CC1 | 90.9%
42 | O=C(C1COc2ccccc2O1)N1CCCC1 (stereo not drawn) | 105%
43 | CCCCOC(=O)Nc1nc2ccc(OC)cc2s1 | 96.3%
44 | CCn1cc(C(=O)NCC2CCCO2)c(=O)c2cc(S(=O)(=O)N(C)C3CCCCC3)ccc21 (stereo not drawn) | 88.9%
45 | CCCNC(=O)CS(=O)(=O)Cc1nc(-c2cccc(OC)c2)oc1C | 93.1%
46 | CC(=O)C1=C(N2CCCCC2)CCC1=O | 94.5%
47 | CCOC(=O)C1CCN(Cc2ccc(F)c(Br)c2)CC1 | 90.4%
48 | Cc1ccc(N(C(=O)c2ccncc2)C2C=CS(=O)(=O)C2)cc1 (stereo not drawn) | 93.8%
49 | COc1ccc(CCNC(=O)C2(C)CCC(=O)N2Cc2ccc3c(c2)OCO3)cc1OC (stereo not drawn) | 102%
50 | COc1ccc(C2c3c(oc4ccccc4c3=O)C(=O)N2c2ccc(C)cn2)cc1OC (stereo not drawn) | 89%
51 | CCn1cc(C(=O)NCCCOC)c(=O)c2cc(S(=O)(=O)N(C)C)ccc21 | 97.6%
52 | Cc1cc(C)nc(/N=C2\NC(=O)CC(C(=O)O)N2c2ccc(Cl)cc2)n1 (stereo not drawn) | 99.5%
53 | O=C(O)c1ccccc1S(=O)(=O)NCC(O)COc1ccc(Br)cc1 (stereo not drawn) | 97.9%
54 | COC(=O)Cn1c(=NC(=O)CSCC(=O)Nc2cc(C)on2)sc2ccccc21 | 99.3%
55 | COc1ccc(S(=O)(=O)N(CC(=O)N2CCN(c3ccccc3OC)CC2)c2ccccc2)cc1 | 67.2%
56 | CCOc1ccccc1NC(=O)CC1Nc2cc(C)c(C)cc2NC1=O (stereo not drawn) | 77.5%
57 | COc1ccc(N2Cc3ccccc3C2)cc1Cl | 94%
58 | CCOC(=O)C(CC)n1nc(C)n2c(cc3sccc32)c1=O (stereo not drawn) | 99.8%
59 | CCOC(=O)C(CC)(CCC(=O)O)c1csc(N)n1 (stereo not drawn) | 96.8%

Row | SMILES | viability
60 | CCOc1ccc(NC(=O)CN2C(=O)C3CCCN3C2=O)cc1 (stereo not drawn) | 102%
61 | CCOC(=O)N1CCN(C(=O)COc2ccc(S(=O)(=O)NC(C)C)cc2)CC1 | 96.2%
62 | O=C(NC1CCCc2ccccc21)c1ccc(CNc2c(N3CCOCC3)c(=O)c2=O)cc1 (stereo not drawn) | 89.1%
63 | CNC(=O)c1ccsc1NC(=O)c1ccccc1 | 102%
64 | N#Cc1cc2c(nc1SCC(=O)N1CCCCC1)CCCC2 | 93%
65 | COc1ccc(N2CCN(c3oc(COc4ccccc4Cl)nc3C#N)CC2)cc1 | 65.7%
66 | COc1ccccc1S(=O)(=O)Cc1ccc(C(=O)N2CCN(c3ccc(C)cc3)C(C)C2)o1 (stereo not drawn) | 43.2%
67 | CCOC(=O)N1CCC(c2cc(=O)n3[nH]c(C)c(-c4ccc(F)cc4)c3n2)CC1 | 15.8% (active)
68 | O=C1CCCC2=C1C(c1cccc(Br)c1)n1nc(-c3ccco3)nc1N2 (stereo not drawn) | 81.5%
69 | CCc1ccccc1NC(=O)c1cnc2n(c1=O)CCS2 | 90.9%
70 | CC(CCc1ccco1)NC(=O)Cn1ncc2c1-c1ccccc1OC2 (stereo not drawn) | 101%
71 | COc1cccc(NC(=O)C2CCCN(S(=O)(=O)c3cccc4cccnc34)C2)c1 (stereo not drawn) | 72.4%
72 | COc1ccc(C(=O)Nc2nncs2)c(OC)c1 | 102%
73 | CNC(=O)c1ccccc1NC(=O)c1c(O)c2c([nH]c1=O)CCCC2 | 88.9%
74 | Cc1occc1C(=O)N1CCN(Cc2ccccc2)CC1 | 94.7%
75 | CN(C)CCCN1C(=O)CSC1c1ccccc1 (stereo not drawn) | 104%
76 | CCc1ccc(N(CC(=O)NC2CCCC2)S(=O)(=O)c2c(C)noc2C)cc1 | 92.3%
77 | CSc1cccc(NC(=O)C2CCN(S(=O)(=O)c3ccc(F)cc3)CC2)c1 | 64.3%
78 | O=C(CSc1nnc(Cn2c(=O)sc3ccccc32)n1-c1ccccc1)Nc1nccs1 | 89.5%
